EPAC2 agonist = qHTS for Agonist of cAMP-regulated guanine nucleotide exchange factor 4 (EPAC2): primary screen. Rap guanine nucleotide exchange factor 4 (Homo sapiens), Q8WZA2. EPAC2 activation, biochemical qHTS; response scale: 100% = 6.5 mM cAMP response. Potency, µM (highest dose often 154 µM), hits mostly activators. 360,000 tested, 0.079% active. AID 720711, 2013; also: nearly all actives have a fitted effect of over 50% in size
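Exchange assay: 100 nM EPAC2 with 250 nM Rap1B-BODIPY-GDP and 50 uM GDP. Fluorescence (ex 480/em 540 nm) read every 5 min for 30 min at room temperature. Data normalized to 6.5 mM cAMP as agonist control.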
USP2a block = qHTS Assay for Inhibitors of Ubiquitin-specific Protease USP2a Using CHOP2 as the Reporter | USP2 core, Ub-CHOP2 coupled fluorogenic reporter, 485/531 | Potency, µM (top dose mostly 38.3 µM), most hits filed as inhibitors | 330,000 tested, 0.01% active
Target sequence (O75604 whole entry, looked up): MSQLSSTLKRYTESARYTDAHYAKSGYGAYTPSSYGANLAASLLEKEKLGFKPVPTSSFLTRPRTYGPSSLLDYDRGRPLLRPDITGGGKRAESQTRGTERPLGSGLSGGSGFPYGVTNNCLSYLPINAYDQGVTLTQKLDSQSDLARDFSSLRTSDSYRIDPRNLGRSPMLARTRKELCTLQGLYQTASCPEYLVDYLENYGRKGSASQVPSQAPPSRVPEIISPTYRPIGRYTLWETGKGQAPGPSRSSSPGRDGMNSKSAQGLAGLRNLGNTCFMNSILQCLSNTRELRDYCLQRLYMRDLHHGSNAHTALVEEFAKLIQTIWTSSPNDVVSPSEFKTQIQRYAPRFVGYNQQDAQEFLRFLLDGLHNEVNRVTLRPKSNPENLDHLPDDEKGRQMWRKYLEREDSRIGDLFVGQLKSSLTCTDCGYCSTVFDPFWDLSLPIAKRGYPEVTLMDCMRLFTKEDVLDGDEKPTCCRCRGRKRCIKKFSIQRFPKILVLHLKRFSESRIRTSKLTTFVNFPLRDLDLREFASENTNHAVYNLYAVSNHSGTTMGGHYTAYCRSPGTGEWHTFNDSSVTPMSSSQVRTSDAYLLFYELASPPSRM
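Cell-free coupled assay: 10nM USP2 core preincubated 30min RT with compound in Tris-HCl pH 8.0/CaCl2/CHAPS buffer, then 25nM Ub-CHOP2 and 25nM reporter substrate; fluorescence (Ex 485/Em 531) read after 60min RT, normalized to NEM inhibition, concentration-response curves fitted.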
EPAC1 ag = qHTS for Agonist of cAMP-regulated guanine nucleotide exchange factor 3 (EPAC1): primary screen; Rap guanine nucleotide exchange factor 3 (Homo sapiens), O95398; EPAC1 agonist qHTS, biochemical assay; response scale: 100% = response to 6.5 mM cAMP; Potency, µM (titrated, usually from 154 µM), most hits filed as activators; 360,000 tested, 0.073% active; also: nearly all actives have a fitted effect of over 60% in size
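Nucleotide exchange by EPAC1 (100 nM) on Rap1B–BODIPY-GDP (250 nM) in the presence of 50 uM GDP is tracked fluorescently at 480/540 nm over 30 min. Signals are normalized to a 6.5 mM cAMP control.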
USP1-UAF1 inh = Inhibitors of USP1/UAF1: Primary Screen; 390,000 tested, 0.23% active; recombinant USP1/UAF1, Ub-Rhodamine cleavage fluorescence; Ubiquitin carboxyl-terminal hydrolase 1 (Homo sapiens), O94782; Potency, µM (top dose mostly 57.1 µM), most hits filed as inhibitors; also: nearly all actives have a fitted effect of over 60% in size
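USP1/UAF1 complex at 1 nM was preincubated with compound for 15 min at room temperature, then Ub-Rho substrate (150nM final) was added. Fluorescence (480/540 nm) was read kinetically, 6 reads every 60 seconds.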
EPAC2 antagonist = qHTS for Antagonist of cAMP-regulated guanine nucleotide exchange factor 2 (EPAC2): primary screen. Rap guanine nucleotide exchange factor 4 (Homo sapiens), Q8WZA2. EPAC2 GEF exchange of Rap1B-BODIPY-GDP, fluorescence. Potency, µM (series often up to 114 µM), hits mostly inhibitors. 360,000 tested, 0.18% active. AID 720708, 2013; also: nearly all actives have a fitted effect of over 45% in size
EPAC1 antagonist = qHTS for Antagonist of cAMP-regulated guanine nucleotide exchange factor 3 (EPAC1): primary screen; Rap guanine nucleotide exchange factor 3 (Homo sapiens), O95398; EPAC1 GEF assay, Rap1b-BODIPY-GDP exchange fluorescence; Potency, µM (top dose mostly 115 µM), usual class: inhibitors; 360,000 tested, 0.14% active; AID 720709, 2013; also: nearly all actives have a fitted effect of over 50% in size
Numbers stand for hits; 0 = inactive; ? = inconclusive; - = no result shown. This is a sample that favours compounds with a hit; in the whole collection about 0.45% have one here. Calls follow the shape of the dose curve; as a rule, active = well fitted curve in the direction sought with a large enough effect; inconclusive = small, poorly fitted or top-dose-only effect, or another doubt; inactive = no such curve, though single readings can be large; an effect the other way counts as inactive or inconclusive.

SMILES	EPAC2 agonist	USP2a block	EPAC1 ag	USP1-UAF1 inh	EPAC2 antagonist	EPAC1 antagonist
NC1=C(Br)C(=O)c2ccccc2C1=O	0	0	0	8.91µM	0	0
CC(C)C[C@H]1C(=O)N2CCC[C@H]2[C@]2(O)O[C@](NC(=O)[C@@H]3C=C4c5cccc6[nH]cc(c56)C[C@H]4N(C)C3)(C(C)C)C(=O)N12	0	?	0	17.8µM	0	0
Nc1ccc2c3c(cccc13)-c1ccccc1-2	?	-	?	5.62µM	0	0
O=C1C(=O)c2cccc3cccc1c23	0	0	0	0	0	0
Cn1c(O)c(/C=N/NC(=O)c2ccncc2)c(=O)n(C)c1=S	0	0	0	0	0	0
CCCCn1c(O)c(C(C)=NCCc2c[nH]c3ccccc23)c(=O)[nH]c1=O	0	0	0	0	0	0
O=C(/C=C/c1c[nH]c2ccccc12)c1c(O)n(CCc2ccccc2)c(=O)[nH]c1=O	0	0	0	25.1µM	0	0
C[C@@]12CC[C@@H](c3cc4c(cc3C1)OCO4)N2c1ccccc1	0	-	0	-	0	0
COc1ccc(OC)c(N2C(=O)NC(=O)/C(=C/c3ccc([N+](=O)[O-])s3)C2=O)c1	0	0	0	15.8µM	0	?
COC(=O)c1cn(C(=O)c2cccc3ccccc23)c2ccccc12	0	0	0	0	8.91µM	0
CCn1c(O)c(/C=N/NC(=O)c2ccncc2)c(=O)n(CC)c1=S	?	0	56.2µM	?	0	0
CCCNC(=O)C1(C)CCN(Cc2ccc3ccccc3c2Br)C1 (stereo not drawn)	0	-	0	-	0	?
Cc1ccc(-c2nc(CN3C(=O)CN=C(c4ccccc4Cl)c4cc(Cl)ccc43)c(C)o2)cc1	-	-	-	0	-	-
CCOP(=O)(OCC)c1ccc2c(c1)C(=O)c1ccccc1CC2	0	0	0	-	?	0
Oc1c(Br)cc(Br)cc1Br	0	0	0	0	0	0
Cc1cccc(N2C(=O)/C(=C/c3ccc(CN(CCC#N)S(C)(=O)=O)o3)C(=O)NC2=S)c1	0	0	0	25.1µM	0	?
COc1ccc2[nH]c3c(c2c1)CCN1C(=O)C(CC(=O)NCc2cccc(C(F)(F)F)c2)C[C@H](C(=O)N2CCCCC2)[C@@]31C (stereo partly drawn)	0	0	0	?	0	0
N#CC(C#N)=NNc1ccc(S(N)(=O)=O)cc1	0	0	0	0	0	56.2µM
CC(=O)C1=C(O)C2(C)c3c(O)c(C)c(O)c(C(C)=O)c3OC2CC1=O (stereo not drawn)	0	-	0	0	14.1µM	0
Cn1c(=O)n(C)c2cc(CNCCc3ccccc3)ccc21	-	-	-	0	-	-
Cc1ccc([C@@H]2CC(=O)[C@@H]3CN(S(=O)(=O)c4ccccc4C)[C@H](c4ccc(Cl)cc4)C[C@@H]3N2S(=O)(=O)c2ccc(C)cc2)cc1	0	-	0	0	0	0
CCOP(=O)(OCC)C(Cc1ccc(OC)c(OC)c1)N=C(c1ccccc1)c1ccccc1 (stereo not drawn)	0	-	0	-	?	0
COc1ccc(OC)c(N2C(=O)/C(=C/c3ccco3)C(=O)NC2=S)c1	0	?	0	15.8µM	?	8.91µM
CN(Cc1cccc(-c2ccncc2)c1)C(=O)Oc1ccccc1Cc1ccccc1	0	-	0	-	?	0
COC(=O)c1cn(Cc2ccc(F)cc2)c2ccccc12	0	-	0	0	?	0
SMILES	EPAC2 agonist	USP2a block	EPAC1 ag	USP1-UAF1 inh	EPAC2 antagonist	EPAC1 antagonist
CC(=O)OC1CC(OC2C(O)CC(OC3C(O)CC(OC4CCC5(C)C(CCC6C5CC(O)C5(C)C(C7=CC(=O)OC7)CCC65O)C4)OC3C)OC2C)OC(C)C1OC1OC(CO)C(O)C(O)C1O (stereo not drawn)	112µM	-	0	0	89.1µM	0
Nc1c(C(=O)NC2CCCC2)c2nc3ccccc3nc2n1CC1CCCO1 (stereo not drawn)	0	0	0	28.2µM	0	0
O=[N+]([O-])c1ccc(N(CCO)CCO)c2c1no[n+]2[O-]	0	-	0	0	?	56.2µM
CN1CCN(c2ccc([N+](=O)[O-])c3no[n+]([O-])c23)CC1	0	?	0	0	0	?
COCCNC(=O)c1c(N)n(CCC(C)C)c2nc3ccccc3nc12	0	0	0	?	79.4µM	44.7µM
CCN1C(=O)/C(=C\c2ccc([N+](=O)[O-])s2)C(=O)NC1=S	-	0	-	-	-	-
Nc1ccc(C2(c3ccc(N)cc3)c3ccccc3-c3ccccc32)cc1	0	0	0	0	0	0
Oc1c(Br)c(Br)c(Br)c(Br)c1Br	0	0	0	?	20µM	70.8µM
C=C1C(=O)O[C@@H]2C[C@@H](C)[C@@H]3C=CC(=O)[C@@]3(C)[C@@H](OC(=O)CC(=O)O[C@H]3[C@@H]4C(=C)C(=O)O[C@@H]4C[C@@H](C)[C@@H]4C=CC(=O)[C@]43C)[C@H]12	0	0	0	?	?	39.8µM
Nc1c(C(=O)NCC2CCCO2)c2nc3ccccc3nc2n1Cc1ccco1 (stereo not drawn)	0	0	0	0	0	0
Cc1ccc(N2C(=O)/C(=C/c3ccc(CN(CCC#N)S(C)(=O)=O)o3)C(=O)NC2=S)cc1C	-	0	-	-	-	-
CCCCNC(=O)c1c(N)n(CCCOC)c2nc3ccccc3nc12	0	0	0	11.2µM	?	?
COC(=O)C1=C(C(=O)OC)SC2(S1)C(C(=O)OC)=C(C(=O)OC)Sc1c2ssc1=O	0	-	0	0	0	0
O=C1NC(=O)C(=Cc2cn(CCOc3ccc4c(c3)OCO4)c3ccccc23)C(=O)N1	100µM	0	0	0	0	0
O=P(/C=C1\OCc2ccccc21)(Oc1ccccc1)Oc1ccccc1	0	-	0	-	0	0
O=C1C(=O)c2ccccc2-c2ccccc21	0	0	0	1µM	?	8.91µM
CC[C@@]1(C(=O)OC)N[C@H](CN(C)C(=O)Nc2ccc(OC)cc2)[C@@H]2C(=O)N(Cc3ccccc3)C(=O)[C@@H]21	?	0	0	0	0	0
